Source: PubChem
Most compounds without a hit are left out; they make up all but 3.4% or so of the library.
GPR151 activ = activators of human GPR151, primary screen, cell-based, PathHunter beta-arrestin, luminescence; G-protein coupled receptor 151 (Homo sapiens), Q8TDV0; hit rate 1% among 650,000; activation, % at 11.2 µM; AID 1508602, 2020; PathHunter beta-arrestin GPR151 cells; in the data active means activation above about 4.9%
TEAD-YAP inh = TEAD-YAP interaction inhibition, primary screen, TEAD-YAP interaction inhibitor project, luminescence, HEK-TIYL cells; TEAD-Gal4/YAP UAS-luciferase luminescence; inhibition, % at 9.12 µM; hit rate 1.4% among 640,000; in the data active means inhibition above about 32%
MITF inh = MITF inhibitors, primary screen, biochemical, AlphaScreen, human. Microphthalmia-associated transcription factor (Homo sapiens), O75030. AlphaScreen MITF homodimerization, bead proximity signal. inhibition, % at 2.6 µM. hit rate 0.91% among 650,000. AID 1259374, 2018; in the data active means inhibition above about 50%
Target sequence (O75030 whole entry, looked up): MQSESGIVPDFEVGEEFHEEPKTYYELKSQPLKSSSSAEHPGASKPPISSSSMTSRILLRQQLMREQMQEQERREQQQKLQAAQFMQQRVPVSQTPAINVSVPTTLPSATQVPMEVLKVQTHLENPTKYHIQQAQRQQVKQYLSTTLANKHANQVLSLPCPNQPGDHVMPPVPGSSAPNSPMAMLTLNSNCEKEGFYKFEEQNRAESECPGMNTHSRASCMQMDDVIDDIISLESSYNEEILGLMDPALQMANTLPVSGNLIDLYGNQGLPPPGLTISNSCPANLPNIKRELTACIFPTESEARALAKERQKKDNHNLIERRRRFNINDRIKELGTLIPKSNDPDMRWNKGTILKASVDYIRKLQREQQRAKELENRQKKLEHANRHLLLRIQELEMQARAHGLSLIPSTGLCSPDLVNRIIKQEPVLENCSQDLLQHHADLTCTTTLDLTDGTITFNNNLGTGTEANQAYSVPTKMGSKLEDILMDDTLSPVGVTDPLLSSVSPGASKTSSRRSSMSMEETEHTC
FBW7 activator = FBW7 E3 ligase activators, primary screen, biochemical, AlphaScreen, human | AlphaScreen FBW7–phospho-cyclin E peptide binding, activator screen | normalized activity (activation), % at 26.1 µM | hit rate 0.13% among 650,000; in the data active means normalized activity above about 1.9%;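 further: purified mutant Fbw7 with reduced substrate affinity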
GPR151 conf act = GPR151 activators, triplicate retest, confirmation, cell-based, PathHunter beta-arrestin, luminescence; shares compounds with GPR151 activ; GPR151 PathHunter beta-arrestin cells, 90 min; % of EA-reagent control over plate median; activation, % at 11.2 µM; 6,700 tested, under 10 active; AID 1508609, 2020;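 active means mean percent activation across replicates above the confirmation screen cutoff of 4.91%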
GPR119 ag = GPR119 activators in beta-arrestin cells, counter-screen for GPR151 activator project, cell-based, PathHunter beta-arrestin, luminescence, triplicate; AID 1508611, 2020; activation, % at 11.2 µM; hit rate 0.3% among 6,700; 90 min; 0 = compound-well median, 100 = enzyme-acceptor control; shares compounds with GPR151 activ;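 active means mean percent activation in the counterscreen above 29.09%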;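 further: counterscreen on off-target GPR119 to flag nonselective hits from the GPR151 activator screen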
Numbers stand for hits; 0 = inactive; - = no result shown.

SMILES | GPR151 activ | TEAD-YAP inh | MITF inh | FBW7 activator | GPR151 conf act | GPR119 ag
COc1ccc(Oc2ccc(N3C(=O)c4cccc([N+](=O)[O-])c4C3=O)cc2)cc1 | 0 | 0 | 0 | 0 | - | -
O=C(Cn1ccc2ccccc21)Nc1ccc(N2CCCN(C(=O)C3CC3)CC2)cc1 | 0 | 0 | 0 | 0 | - | -
CCN1CCN(C2=CC(=[N+]3CCCC3)CC(C)(C)C2)CC1 | 0 | 0 | 0 | 0 | - | -
CCOc1cc(/C=N/NC(=O)c2cccnc2)cc(Br)c1O | 0 | 0 | 0 | 0 | - | -
O=C(Nc1ccc2c(c1)OCO2)c1ccccn1 | 0 | 0 | 0 | 0 | - | -
COc1cc(/C=N/O)cc(OC)c1OC | 0 | 0 | 0 | 0 | - | -
COc1ccc(-c2cc(C(=O)N(C)Cc3ccccc3)on2)cc1OC | 5.9 | 0 | 0 | 0 | 0 | 0
CCCCNS(=O)(=O)c1cc2c3c(cccc3c1)C(=O)NC2=O | 0 | 0 | 0 | 0 | - | -
CCc1ccc(CN2CCC(C(=O)NCc3ccco3)CC2)cc1 | 0 | 0 | 0 | 0 | - | -
O=[N+]([O-])c1ccc(/C=C/c2nc3ccc([N+](=O)[O-])cc3[nH]2)cc1 | 0 | 0 | 0 | 0 | - | -
O=C(Nc1ccc2oc(-c3ccc(Br)cc3)nc2c1)c1cc([N+](=O)[O-])ccc1Cl | 6.6 | 0 | 0 | 0 | 0 | 0
O=C(CN(c1cccc(Cl)c1)S(=O)(=O)c1ccc(Cl)cc1)N1CCOCC1 | 9.1 | 0 | 0 | 0 | 0 | 0
O=C(CCCCC(=O)Nc1ccc2c(c1)OCCO2)Nc1ccc2c(c1)OCCO2 | 5.1 | 0 | 0 | 0 | 0 | 0
COc1ccccc1-n1c(-c2ccc(NS(C)(=O)=O)cc2)n[nH]c1=S | 6.5 | 0 | 0 | 0 | 0 | 0
COc1ccc(NC(=O)C(=O)NNC(=O)c2cccc(OC)c2)cc1 | 6.1 | 0 | 0 | 0 | 0 | 0
Cn1c(=O)n(CC(=O)NCc2ccc(F)cc2)c2cccnc21 | 10.1 | 0 | 0 | 0 | 0 | 0
CC(C)CC(=O)Nc1ccc(C(=O)Nc2ccc(O)cc2)cc1 | 0 | 0 | 0 | 0 | - | -
O=C(CCc1nnc(CCc2c[nH]c3ccccc23)o1)N1CCCCCCC1 | 6.6 | 0 | 0 | 0 | 0 | 0
CCN(CC)S(=O)(=O)c1ccc(N/N=C/c2ccc(O)c(OC)c2)nc1 | 0 | 0 | 0 | 0 | - | -
CCCCOC(=O)c1ccc(NC(=O)CCCC)cc1 | 0 | 0 | 0 | 0 | - | -
Fc1ccc2nc(Nc3nc(-c4ccncc4)cs3)sc2c1 | 0 | 0 | 0 | 0 | - | -
Cc1ccc(-c2csc3nnc(SCC(=O)N4CCCCCC4)n23)cc1 | 0 | 0 | 0 | 0 | - | -
O=C1CCCN1CCn1cnc2c(Nc3ccc(N4CCOCC4)cc3)nc(Nc3ccc(-n4ccnc4)cc3)nc21 | 5.9 | 0 | 0 | 0 | 0 | 0
O=c1/c(=C/c2ccco2)sc2nc(-c3cccs3)nn12 | 0 | 0 | 0 | 0 | - | -
O=C(Nc1ccccc1)c1nc[nH]c1C(=O)Nc1ccccc1 | 0 | 0 | 0 | 0 | - | -
SMILES | GPR151 activ | TEAD-YAP inh | MITF inh | FBW7 activator | GPR151 conf act | GPR119 ag
O=C(NNS(=O)(=O)c1ccc(Br)cc1)c1ccccc1 | 5.4 | 0 | 0 | 0 | 0 | 0
COc1ccc(/C=C2\C(=O)NC(=O)N(c3ccc(Br)cc3)C2=O)c(OC)c1 | 7.3 | 0 | 0 | 0 | 0 | 0
COc1ccc(Cc2nn3c(-c4ccc(C)cc4)nnc3s2)cc1 | 6.4 | 0 | 0 | 0 | 0 | 0
Cc1ccc(C)n1-c1ccc(Cl)cc1O | 0 | 0 | 0 | 0 | - | -
O=C(NCCO)c1cnc(Nc2ccc3ncccc3c2)s1 | 0 | 0 | 0 | 0 | - | -
COc1cccc(NC(=O)c2ccc(NC(=O)C(C)(C)C)cc2)c1 | 0 | 0 | 0 | 0 | - | -
CCOC(=O)c1ccncc1C(=O)Nc1nccs1 | 0 | 0 | 0 | 0 | - | -
CCOc1ccccc1NC(=O)c1ccccc1NS(=O)(=O)c1ccccc1 | 5.9 | 0 | 0 | 0 | 0 | 0
COc1ccccc1N1CCN(C(=O)CSc2nc3ccccc3[nH]2)CC1 | 6.0 | 0 | 0 | 0 | 0 | 0
CC(C)(C)NC(=O)C(c1ccccn1)N(Cc1ccccc1)C(=O)c1csnn1 (centres undefined) | 4.9 | 0 | 0 | 0 | 0 | 0
